Assay results as given in PubChem BioAssay AID686978 (National Center for Advancing Translational Sciences (NCATS), 2013).
The campaign covered roughly 420,000 compounds. About 64,000 (15%) were called active. Roughly 27% stayed inconclusive and do not appear here. The call rests on the fitted dose curve; in most records, active means well fitted inhibition curve with a large enough effect; inconclusive means small, poorly fitted or top-dose-only effect; inactive means flat fitted curve, though single readings scatter. A selection follows.

Assay: qHTS for Inhibitors of human tyrosyl-DNA phosphodiesterase 1 (TDP1): qHTS in cells in absence of CPT; further: nearly all actives have a fitted effect of over 55% in size
Settings: DT40 Tdp1-/- hTDP1 cells, no CPT, ATP luminescence, 48 h; activity change, negative = growth inhibition: at 46.2 µM (top of the series)
Outline: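 Cells were dispensed at 400 per well, compounds added by pin tool, plates incubated ≥48 hr at 37 °C, then CellTiter-Glo added for 30 min at room temperature before luminescence reading. Line: DT40 Tdp1-/- complemented with hTDP1; camptothecin omitted.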
On the % scale 0 is the no-effect control and ±100 the full control effect; potency means the concentration at half of the fitted maximal effect.

SMILES | activity change, negative = growth inhibition | Potency
Cc1cc(C)n(-c2ccc(NC(=O)C3CCCCN3C(=O)c3cccs3)cc2)n1 (centres undefined) | -24.6% (inactive) | 
FC(F)(F)c1cccc(-c2cn[nH]c2C2CCCN(Cc3cccn3-c3ccccn3)C2)c1 (centres undefined) | -15.9% (inactive) | 
CC(=O)Nc1ccc(C(=O)Nc2nc(-c3cc(C)n(Cc4ccccc4)c3C)cs2)cc1 |  | 14.6 µM (active)
COc1ccc(-c2nc(Cn3c(=O)cc(C)c4c(C)nn(-c5ccccc5)c43)c(C)o2)c(OC)c1 |  | 20.6 µM (active)
COc1ccc(CNC(=O)C(C)NCc2ccccc2Cl)cc1 (centres undefined) | -7.52% (inactive) | 
CCN(CC)S(=O)(=O)c1ccc2nc(COC(=O)c3n[nH]c4ccccc34)[nH]c2c1 | -17.7% (inactive) | 
Cn1cc(S(=O)(=O)N2CCN(c3ccc(F)cc3)CC2)c(=O)n(C)c1=O | -26.6% (inactive) | 
Cc1ccnc(SCCn2c(Br)nc3c2c(=O)[nH]c(=O)n3C)n1 | -6.34% (inactive) | 
COC(=O)c1cccc(-n2[nH]nnc2=S)c1 | -16.2% (inactive) | 
CCC(c1nc2ccccc2[nH]1)n1c(=O)c(-c2cccs2)nc2ccccc21 (centres undefined) |  | 18.4 µM (active)
CCn1cc(-c2cc(C(=O)O)on2)c(C)n1 | 4.25% (inactive) | 
Cn1c(Cc2cccs2)nnc1SCC(=O)Nc1ccccc1 | 8.9% (inactive) | 
OC(CBr)C[n+]1cccc2cc(Br)ccc21 (centres undefined) |  | 11.2 µM (active)
CC(C)=CCN1CCC2(CCc3ccccc32)CC1 |  | 20.6 µM (active)
O=C(CCn1nnnc1CN1CCOCC1)N1CCC(c2ccccc2Cl)C1 (centres undefined) | -9.44% (inactive) | 
COc1ccc(N2C(=O)CC(N3CCC(C(N)=O)CC3)C2=O)cc1 (centres undefined) | -2.52% (inactive) | 
COc1ccc(Cl)cc1NC(=O)CNc1ccccc1F | -8.29% (inactive) | 
COCCCn1c(SCc2cccc(OC)c2)nc2cc(OC)c(OC)cc2c1=N |  | 16.4 µM (active)
C/C(=N\NC(=O)c1nc(C)cc(C)n1)c1ccccc1 | -13.8% (inactive) | 
CC(C)c1ccc(NC(=O)c2ccc3c(O)c(S(=O)(=O)c4ccccc4)c(=O)[nH]c3c2)cc1 | -26.3% (inactive) | 
CC1=NNC(=O)C1CC(=O)N/N=C/c1ccncc1 (centres undefined) | 3.01% (inactive) | 
CN(Cc1ccccc1)C(=O)c1cn(C)c2ccc(S(=O)(=O)N3CCCCC3)cc2c1=O | 0.261% (inactive) | 

SMILES | activity change, negative = growth inhibition | Potency
CN1CCCN(C(=O)C2CCCCC2)CC1 | 8.41% (inactive) | 
CCC(=O)N1CCc2cc(S(=O)(=O)NC(C(=O)N3CCc4ccccc4C3)C(C)C)ccc21 (centres undefined) | -0.707% (inactive) | 
COc1ccccc1-c1nc(N2CCN(C)CC2)c2ccccc2n1 | 7.74% (inactive) | 
CCN(CC(=O)Nc1ccc(NC(C)=O)cc1)C(=O)C1CC(=O)N(Cc2ccc(C)cc2)C1 (centres undefined) | -11.4% (inactive) | 
Cc1cc2c(=O)n(CC(=O)NCC(=O)Nc3ccc(C(C)C)cc3)cnc2s1 | 11.4% (inactive) | 
Cc1ccc(C)c(NC(=S)NCC(c2cccnc2)N2CCOCC2)c1 (centres undefined) | -12.6% (inactive) | 
Cc1ccc(F)cc1S(=O)(=O)Nc1cccc(C(=O)N2CCCC(C(N)=O)C2)c1 (centres undefined) | 18.7% (inactive) | 
CCc1ccc(C2CC(=O)c3c([nH]c(C(=O)OCc4ccc(C)cc4)c3C)C2)cc1 (centres undefined) |  | 7.31 µM (active)
CCC(C(=O)NC1CCCC1)N(C(=O)Cn1nnc(-c2ccc(C)o2)n1)c1ccc(OC)c(OC)c1 (centres undefined) | -8.18% (inactive) | 
CCc1ccnc(NC(=O)Nc2ccc(OCc3ccccc3)cc2)c1 | -9.03% (inactive) | 
CC(C)(CCl)C(=O)Nc1ccc(Sc2ccc(F)cc2)cc1 |  | 7.31 µM (active)
CC(C)(C)NC(=O)CSc1nc(-c2ccc(F)cc2)cc(C(F)(F)F)n1 |  | 18.4 µM (active)
COc1ccc(-c2cn3c(C)c(C(=O)Nc4cc(C)cc(C)c4)sc3n2)cc1 |  | 16.4 µM (active)
CN(C)S(=O)(=O)c1cccc(NC(=O)COC(=O)/C=C/c2cccs2)c1 | -17.5% (inactive) | 
CC1=NNC(=O)C1CCC(=O)N/N=C(\C)c1ccc(Cl)cc1 (centres undefined) | -2.58% (inactive) | 
Cc1ccc(C(=O)NNC(=O)OC(C)(C)C)c(Cl)c1 | -5.16% (inactive) | 
CCNc1c(NS(=O)(=O)c2ccc(C3CCCCC3)cc2)c(=O)oc2ccccc12 |  | 16.4 µM (active)
O=C1NC(c2ccncc2)Nc2sc3c(c21)CCCC3 (centres undefined) | -11.1% (inactive) | 
Cc1noc(C)c1C(=O)N(CC(=O)NC1CCCC1)Cc1ccccc1F | -4.62% (inactive) | 
Cc1c(NC(=O)CN2C(=O)C(=O)N(Cc3ccccc3)C2=O)c(=O)n(-c2ccccc2)n1C | 7.02% (inactive) | 
Cc1cc(NS(=O)(=O)c2ccc(NC(=O)C(C)Oc3cccc(C)c3C)cc2)nc(C)n1 (centres undefined) | 1.7% (inactive) | 
CN(C)CCOc1cccc(Br)c1 | 1.1% (inactive) | 

SMILES | activity change, negative = growth inhibition | Potency
O=C(COc1ccc2c(C(F)(F)F)cc(=O)oc2c1)Nc1ccc2c(c1)OCCO2 | -5.56% (inactive) | 
O=C(NC(=S)Nc1ccccc1C(=O)O)c1ccc(-c2ccc(Br)cc2)o1 | -10.9% (inactive) | 
CCC(=O)Nc1nc(OC)cc(OC)n1 | -21.4% (inactive) | 
CN(c1ccc(C(=O)NCc2ccccn2)cc1)S(C)(=O)=O | 1.99% (inactive) | 
CN(C)c1nccc(NCc2ccccc2)c1C#N | -11.5% (inactive) | 
COc1ccc(NC(=O)Cn2c(=O)n(Cc3ccco3)c(=O)c3ccccc32)cc1 | -3.08% (inactive) | 
Cc1cc(C)c2[nH]c(=O)c(C(c3nnnn3Cc3ccc4c(c3)OCO4)N3CCCC3)cc2c1 (centres undefined) |  | 2.31 µM (active)
O=S(=O)(NCCNS(=O)(=O)c1ccccc1)c1ccccc1 | 2.77% (inactive) | 
COc1ccc(-c2cc(C(=O)NCCCN3CCOCC3)no2)cc1 | -21.3% (inactive) | 
CCSc1nnc(SCC(=O)NNC(=O)c2ccccc2F)s1 | -3.12% (inactive) | 
Cc1ccc(-n2c(C)cc(C(=O)CN3C(=O)C(=O)N(C4CCCC4)C3=O)c2C)cc1 |  | 25.9 µM (active)
Cc1cc(Cl)c(S(=O)(=O)NCCC(=O)O)cc1OCC(N)=O | -5.51% (inactive) | 
Cc1c(C(=O)NCCN(C)C)oc2ccc(S(=O)(=O)N3CCCC3)cc12 | -8.67% (inactive) | 
O=C(NC1CC1)c1ccc(-c2ccccc2)cc1 |  | 11.6 µM (active)
Cc1cc(C)c(C#N)c(N2CCC(C(N)=O)CC2)n1 | -0.105% (inactive) | 
OCCCC1CCCCN1Cc1nc(Cc2ccccc2Cl)no1 (centres undefined) | 10.4% (inactive) | 
CCc1nnc(NC(=O)CCC(=O)NCc2ccccc2OC)s1 | 5.54% (inactive) | 
Nc1ncnc(Nc2cccc(Cl)c2Cl)n1 | 24.3% (inactive) | 
CS(=O)(=O)N(CC(=O)N1CCN(Cc2ccc3c(c2)OCO3)CC1)c1ccc2c(c1)OCO2 | -25.9% (inactive) | 
COc1ccc(/C=C2\SC(=S)N(CC(=O)NNC(=O)c3ccncc3)C2=O)cc1 | -2.19% (inactive) | 
